Assay outcomes: PubChem, National Center for Advancing Translational Sciences (NCATS)
CHX counter = affects cycloheximide protein synthesis inhibition readout, counter-screen; cell reporter, cycloheximide protein synthesis inhibition counterscreen; max response, %; 300,000 tested, 12% active; in the data active = max response mostly above about 13%, no sharp cut-off; inactive = mostly below about 14%; also: read at 38.3 µM for the half of the compounds with a filed dose
Shiga toxin inh = Shiga toxin inhibition; inhibition, % at 38.7 µM; AID 2315; 290,000 tested, 9.2% active; Vero cells, Shiga toxin protein synthesis inhibition reporter; in the data active = inhibition mostly above about 28%, no sharp cut-off; inactive = mostly below about 43%
Pf growth 96h = P. falciparum growth inhibition at 96 hour, primary screen for plastid delayed-death inhibitors; P. falciparum luciferase reporter growth, 96 h; Potency, µM (series often up to 28.7 µM), actives largely listed as inhibitors; 320,000 tested, 6.9% active; AID 504834; active = well fitted inhibition curve with a large enough effect; inconclusive = small, poorly fitted or top-dose-only effect, or another doubt; inactive = no such curve, though single readings can be large or run the other way
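Erythrocytes infected with luciferase-expressing P. falciparum were dispensed at 2% hematocrit and 0.05% parasitemia (final), then incubated with compounds 96 hours at 37 C in 5% CO2. Luminescence after detection reagent addition reported growth.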
Pf growth 48h = inhibits P. falciparum growth in the first generation, 48 h. P. falciparum luciferase growth in erythrocytes, 48 h. Potency, µM (top dose mostly 28.7 µM), actives largely listed as inhibitors. 310,000 tested, 5.9% active. AID 504832; active = well fitted inhibition curve with a large enough effect; inconclusive = small, poorly fitted or top-dose-only effect, or another doubt; inactive = no such curve, though single readings can be large or run the other way
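Erythrocytes infected with P. falciparum carrying an integrated firefly luciferase reporter (2% hematocrit, 0.1% parasitemia final) were exposed to compounds in RPMI 1640 with 0.5% Albumax at 37 C, 5% CO2. Growth inhibition was scored as reduced luminescence.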
NS1 inh = inhibitors of influenza NS1 protein function. Potency, µM (top dose mostly 46.1 µM). 270,000 tested, 0.4% active; also: actives are rising curves; nearly all actives have a fitted effect of over 50% in size
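In this qHTS, NS1 from influenza A is expressed in budding yeast, where it slows growth. Cells are switched from glucose to 2% galactose medium (pH 6.0, -URA), treated with compound, and growth recovery is read at OD600.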
NS1 inh valid = influenza NS1 function inhibition validation; shares compounds with NS1 inh; influenza NS1 function cell assay, 15-point titration; activity change, negative = inhibition, % at 32.9 µM; 1,400 tested, under 10 active
Flu PR8 replic = reduces influenza A/PR/8/34 replication in MDCK cells; 95 tested, 30% active; shares compounds with NS1 inh; AID 504647; virus titer (log TCID50), log10 TCID50 at 5 µM; MDCK infected influenza A/PR/8/34, virus titer TCID50; active compounds read low; call rule not given here
Of the large screens only hits and unclear results are named; the others gave an inactive call (follow-up assays come after a bar, where shown). Only some compounds are listed: those with a hit (about 21% of all), similar ones and a draw of the others. Unless noted, calls follow the shape of the full dose curve.

COc1ccc(OC)c(-c2csc(NC(=O)C3=COCCO3)n2)c1	none (no result: CHX counter, Shiga toxin inh, NS1 inh)
COc1ccc(OC)c(C2C(C(=O)c3ccccc3)=C(C)Nc3nc4ccccc4n32)c1 (configuration not stated)	Pf growth 96h inconclusive, Pf growth 48h inconclusive
COc1ccc(N(CC(=O)NCCSC2CCCCC2)S(=O)(=O)c2ccccc2)c(OC)c1	Pf growth 48h inconclusive, NS1 inh 4µM | NS1 inh valid inactive
CCC(=O)Nc1ccc(NC(=S)NC(=O)Cc2ccccc2)cc1	none
CCOC(=O)N1CCN(S(=O)(=O)N2CCCC(C(=O)NCc3ccc(OC)cc3)C2)CC1 (configuration not stated)	NS1 inh inconclusive | NS1 inh valid inactive
Cc1c(C)c2ccc(OC(C)C(=O)N[C@@H](Cc3c[nH]c4ccccc34)C(=O)O)c(C)c2oc1=O (some centres not stated)	Pf growth 48h inconclusive, NS1 inh 10µM | NS1 inh valid inactive
CCc1ccc(N/C(SC)=C(/C#N)C(N)=O)cc1	none
COc1ccc(-n2cc(C(=O)Nc3cc([N+](=O)[O-])ccc3OC)c3ccccc3c2=O)cc1	Pf growth 96h inconclusive, NS1 inh 22µM | NS1 inh valid inactive
CCOC(=O)N1CCC(N2CC34C=CC(O3)C(C(=O)Nc3ccc(OCC)cc3)C4C2=O)CC1 (configuration not stated)	Pf growth 96h inconclusive (no result: Pf growth 48h)
O=[N+]([O-])c1ccc(C=Nc2cccc3ccccc23)s1	Pf growth 48h inconclusive
COc1cc(/C=N/NC(=O)c2nc(-c3ccccc3)n(-c3ccccc3)n2)ccc1O	none
CCOC(=O)/C=C1\NC(C)(C)Cc2cc(OC)c(O)cc21	Pf growth 48h inconclusive, NS1 inh inconclusive | NS1 inh valid inactive
O=C(COC(=O)c1ccncc1)NCCCc1ccccc1	none
O=C(NCc1ccccc1)c1cccc(OCC(=O)N2CCN(C(=O)c3ccco3)CC2)c1	NS1 inh inconclusive (no result: Pf growth 96h) | NS1 inh valid inactive
CCOc1ccc(CCNC(=O)C2CCCN(S(=O)(=O)c3c(C)n[nH]c3C)C2)cc1OCC (configuration not stated)	Pf growth 48h 8.3µM, NS1 inh 2.5µM | NS1 inh valid inactive
OC(COC(c1ccc(Cl)cc1)c1ccc(Cl)cc1)CN1CCN(c2ccccn2)CC1 (configuration not stated)	Pf growth 96h inconclusive, Pf growth 48h inconclusive
CCCCNC(=O)CS(=O)Cc1nc(-c2cccs2)oc1C (configuration not stated)	Pf growth 96h 8.3µM, NS1 inh 11µM (no result: Pf growth 48h) | NS1 inh valid inactive
Cc1ccc2c(c1)NCC(C(=O)NC1CCCCC1)O2 (configuration not stated)	NS1 inh 7.9µM | NS1 inh valid inactive
COc1ccc(N2CCN(c3cc(C)c4ccc(C)cc4n3)CC2)cc1	none (no result: NS1 inh)
CCCCCCCC(=O)NC(Nc1ccc(S(N)(=O)=O)cc1)C(Cl)(Cl)Cl (configuration not stated)	none
COc1ccc(C)cc1S(=O)(=O)Nc1ccc2c(c1)OCCO2	Pf growth 96h inconclusive (no result: Shiga toxin inh)
COc1ccc(-c2cnnn2-c2ccc(NC(=O)c3ccc(S(=O)(=O)N4CCCCC4)cc3)cc2)cc1OC	Pf growth 96h 1.5µM, Pf growth 48h 4.1µM, NS1 inh 5µM | NS1 inh valid inactive | Flu PR8 replic 7.3
Cc1ccc(NC(=O)NNC(=O)c2cc3ccccc3cc2O)c(C)c1	none
CCOC(=O)C1CCN(C(=O)CN(Cc2ccccc2)S(C)(=O)=O)CC1	NS1 inh 14µM (no result: Pf growth 96h) | NS1 inh valid inactive
CC(C)[C@@]1(NC(=O)[C@@H]2C[C@@H]3c4cccc5[nH]cc(c45)C[C@H]3N(C)C2)O[C@@]2(O)C3CCCN3C(=O)[C@H](Cc3ccccc3)N2C1=O (some centres not stated)	NS1 inh 5.62µM (no result: CHX counter, Shiga toxin inh, Pf growth 96h, Pf growth 48h) | NS1 inh valid inconclusive
CC/C(=N\NC(=O)c1ccc(CN(C)S(=O)(=O)c2ccc(C)cc2)cc1)c1ccc(OC(F)F)cc1	NS1 inh inconclusive | NS1 inh valid inactive
CCN1CCN(c2ccc(S(=O)(=O)N3CCOCC3)cc2NC(=O)CCSC)CC1	Pf growth 48h inconclusive (no result: CHX counter, Shiga toxin inh, NS1 inh)
Cc1oc(-c2ccccc2F)nc1CS(=O)CC(=O)NCc1cccs1 (configuration not stated)	NS1 inh 11µM (no result: Pf growth 48h) | NS1 inh valid inactive
O=C(O)c1ccccc1C(=O)NC1CCCc2ccccc21 (configuration not stated)	none
COC(=O)C(O)(c1c(C)[nH]n(-c2ccccc2)c1=O)C(F)(F)F (configuration not stated)	Pf growth 96h inconclusive, NS1 inh 8.9µM | NS1 inh valid inconclusive
COc1ccc2nc(N/C(N)=N/C(=S)Nc3ccc(C)c(C)c3)nc(C)c2c1	Pf growth 96h inconclusive, NS1 inh inconclusive
COc1ccc(Cc2nc3ccc(C(=O)NCCc4ccncc4)cc3o2)cc1OC	none
c1ccc(Cc2ccc(OCCCNC3CCCC3)cc2)cc1	Pf growth 48h inconclusive, NS1 inh inconclusive
CSCC[C@H](NC(=O)[C@H](Cc1ccccc1)n1c(=O)[nH]c2ccccc2c1=O)C(=O)NCC1CCC(C(=O)O)CC1 (some centres not stated)	NS1 inh 11µM | NS1 inh valid inactive
Cc1csc(NC(=O)c2c(-c3ccccc3)noc2C)n1	none
CC1CC(C)CN(S(=O)(=O)N2CCCC(C(=O)NCc3ccccc3Cl)C2)C1 (configuration not stated)	NS1 inh inconclusive | NS1 inh valid inactive | Flu PR8 replic inactive
CN(C)c1ccccc1C(=O)c1ccccc1N(C)C	CHX counter 28, Shiga toxin inh 86, NS1 inh 8.9µM (no result: Pf growth 96h) | NS1 inh valid inactive
O=C(NCCCCNC(=O)c1ccccc1F)c1ccccc1F	Pf growth 96h inconclusive
CC1(C)CC2CC(C)(CN2S(=O)(=O)c2ccc(C(=O)Nc3cccc(S(=O)(=O)N4CCOCC4)c3)cc2)C1 (configuration not stated)	Pf growth 96h inconclusive, Pf growth 48h 2.9µM, NS1 inh 13µM | NS1 inh valid inactive
CCOC(=O)C1=C(C)NC(=O)NC1c1ccc(N(CC)CC)cc1 (configuration not stated)	Pf growth 96h inconclusive (no result: Pf growth 48h)
COc1ccccc1CNC(=O)CN1C(=O)c2ccc([N+](=O)[O-])cc2C1=O	none
CCc1ccccc1OCCCOc1ccc(OC)cc1	NS1 inh 2.8µM | NS1 inh valid inactive | Flu PR8 replic inactive
COc1ccc(N2Cc3ccccc3C2=NC(=O)c2cccc([N+](=O)[O-])c2)cc1	none
O=C(Cc1cccc2ccccc12)N/N=C/c1ccc(Sc2nc3ccccc3s2)o1	Pf growth 96h inconclusive, Pf growth 48h inconclusive, NS1 inh 10µM | NS1 inh valid inactive
CCOC(=O)COc1c(OC)cc(Cl)cc1C1Nc2ccccc2C(=O)N1c1ccc(F)cc1 (configuration not stated)	NS1 inh 13µM | NS1 inh valid inactive
O=C1c2ccccc2C(=O)N1c1nc2nccc(-c3ccccc3)n2n1	NS1 inh inconclusive (no result: Pf growth 96h) | NS1 inh valid inactive
COc1cc(CNc2ccc3[nH]c(=O)[nH]c3c2)cc(Br)c1OCc1ccccc1F	NS1 inh 0.79µM (no result: Pf growth 48h) | NS1 inh valid inactive
CCc1ccccc1NC(=O)Nc1ccc(F)cc1F	Pf growth 96h inconclusive (no result: NS1 inh)
O=C(NNC(=S)NC1CCCCC1)c1ccc2c(c1)OCO2	none
